# Experimental data: PubChem BioAssay (NCATS)
# Values joined by “and” are separate entries in the source; they are usually repeats but may differ in a detail not shown here. Identical values can stand only once. A number with no mark means an inactive call. Results filed as inconclusive are left out. Entries that show only a call come without a potency. Active and inactive are the calls of the source. Unless noted, the call rests on the fitted dose curve; in most records, active means well fitted curve in the direction sought with a large enough effect; inconclusive means small, poorly fitted or top-dose-only effect, or another doubt; inactive means no such curve, though single readings can be large; an effect the other way counts as inactive or inconclusive.
# How the values were obtained:
# [1] = qHTS assay for small molecule antagonists of the retinoid-related orphan receptor gamma (ROR-gamma) signaling pathway - cell viability counter screen (AID 720652; active means well fitted curve in the direction sought with a large enough effect in the repeat runs; an effect the other way counts as inactive or inconclusive;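 further: compound exposure lasted 16 hr before ATP read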; further: potency means the concentration at half of the fitted maximal effect)
# Method in brief: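 CHO cells carrying TET-inducible ROR and RORE-luciferase reporter, plated 5 hr, then dosed with compound plus doxycycline. After 16 hr at 37 C, viability read as intracellular ATP by CellTiter-Glo luminescence.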
# [2] = qHTS Assay for Identifying Gametocytocidal Compounds (AID 743244); further: potency means the concentration at half of the fitted maximal effect;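 on max response: actives lower the fluorescent signal which means gametocytes are killed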; conditions: P. falciparum 3D7 stage III-V gametocytes, alamarBlue, 72 h; max response: stronger effect = lower value
# Method in brief: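 3D7 gametocytes, stages III–V, 20,000/well; cpd 72 h, 37 °C/5% CO2; + alamarBlue 24 h; fluor. Ex 525/Em 598.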
# [3] = qHTS assay for small molecule agonists of the antioxidant response element (ARE) signaling pathway measured by Nrf2-dependant transcriptional activity (AID 720636; active means well fitted curve in the direction sought with a large enough effect in the repeat runs; an effect the other way counts as inactive or inconclusive)
# Method in brief: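 ARE-luc HepG2 cells carrying an Nrf2-responsive luciferase reporter were plated in medium with 1% dialyzed FBS, left 6 hr at 37 C to attach, then exposed to compound for 16 hr. Luciferase luminescence was read after ONE-Glo addition.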
# [4] = qHTS assay for small molecule agonists of the antioxidant response element (ARE) signaling pathway measured by Nrf2-dependant transcriptional activity - cell viability counter screen (AID 720653; active means well fitted curve in the direction sought with a large enough effect in the repeat runs; an effect the other way counts as inactive or inconclusive); conditions: ARE-bla HepG2 viability, CellTiter-Glo ATP luminescence, 16 h; stronger effect = lower value
# Method in brief: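 ARE-bla HepG2 cells treated with compounds for 16 h at 37C; this counter screen measures viability as intracellular ATP by CellTiter-Glo luminescence after 30 min at room temperature.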
# [5] = qHTS assay for cell viability of HEK293 cells (AID 743288); conditions: ATP luminescence (CellTiter-Glo), 18 h, stronger effect = lower value; further: nearly all actives have a fitted effect of over 50% in size
# Method in brief: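 Parental HEK293 cells were seeded at 2,000 cells/well, rested at least 5 h at 37 C, then exposed to compounds in DMSO for 18 h at 37 C. Viability was read as ATP-dependent luciferase luminescence after 30 min at room temperature.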
# [6] = qHTS assay for cell viability of the p53RE-bla HCT-116 cell line (AID 743292); further: nearly all actives have a fitted effect of over 55% in size
# Method in brief: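 CellSensor p53RE-bla HCT-116 cells, 4,000/well, preincubated 5 h at 37 C, then exposed to compounds in DMSO for 16 h at 37 C. Viability read as CellTiter-Glo luminescence (intracellular ATP) after 30 min at room temperature.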
# [7] = target: T1, Hexokinase-4 (Homo sapiens) + Glucokinase regulatory protein (Homo sapiens) (UniProt P35557+Q14397); experiment: qHTS assay for inhibitors of recombinant human GCK-GKRP interaction: Diaphorase-coupled assay (AID 743205)
# T1 sequence (P35557 whole entry, looked up): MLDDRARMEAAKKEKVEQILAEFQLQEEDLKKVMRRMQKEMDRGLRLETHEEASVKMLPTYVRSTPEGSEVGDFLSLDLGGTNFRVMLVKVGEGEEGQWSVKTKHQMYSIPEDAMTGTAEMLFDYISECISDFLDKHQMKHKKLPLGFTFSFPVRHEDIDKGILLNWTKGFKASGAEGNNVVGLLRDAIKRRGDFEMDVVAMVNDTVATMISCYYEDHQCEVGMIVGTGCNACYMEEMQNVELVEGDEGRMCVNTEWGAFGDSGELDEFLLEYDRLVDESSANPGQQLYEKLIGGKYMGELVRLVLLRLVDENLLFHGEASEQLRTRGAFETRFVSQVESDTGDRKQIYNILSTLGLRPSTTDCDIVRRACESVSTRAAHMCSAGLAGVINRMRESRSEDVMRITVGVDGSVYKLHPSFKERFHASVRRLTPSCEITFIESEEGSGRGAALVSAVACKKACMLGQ
# T1 sequence (Q14397 whole entry, looked up): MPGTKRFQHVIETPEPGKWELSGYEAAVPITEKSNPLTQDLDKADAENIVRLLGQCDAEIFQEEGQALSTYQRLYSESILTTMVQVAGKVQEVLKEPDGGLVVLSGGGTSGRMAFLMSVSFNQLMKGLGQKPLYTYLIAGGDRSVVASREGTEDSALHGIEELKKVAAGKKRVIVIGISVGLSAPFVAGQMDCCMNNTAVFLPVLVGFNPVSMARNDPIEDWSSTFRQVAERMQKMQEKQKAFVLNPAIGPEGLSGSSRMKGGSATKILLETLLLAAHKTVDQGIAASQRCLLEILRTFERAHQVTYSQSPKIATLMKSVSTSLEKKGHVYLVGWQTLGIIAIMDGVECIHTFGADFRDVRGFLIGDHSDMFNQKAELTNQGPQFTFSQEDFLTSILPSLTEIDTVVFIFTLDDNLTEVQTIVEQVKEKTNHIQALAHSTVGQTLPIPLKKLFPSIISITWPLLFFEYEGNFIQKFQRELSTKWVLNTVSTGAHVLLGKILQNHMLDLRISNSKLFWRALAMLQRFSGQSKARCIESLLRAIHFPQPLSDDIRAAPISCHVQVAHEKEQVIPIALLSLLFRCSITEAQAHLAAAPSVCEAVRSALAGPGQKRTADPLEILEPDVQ
# Method in brief: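 GST-GCK (10 nM) with FLAG-GKRP (10 nM), 5 mM glucose and 0.4 mM ATP in pH 7.6 Hepes; compounds preincubated 20 min with substrate. G6PDH/diaphorase coupling converts resazurin to resorufin, read kinetically (ex 525/em 590 nm) for 30 min.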
# [8] = target: T1, Hexokinase-4 (Homo sapiens) + Glucokinase regulatory protein (Homo sapiens); experiment: qHTS assay for inhibitors of recombinant human GCK-GKRP interaction: ADP-Glo assay (AID 743206)
# Method in brief: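 GST-GCK and FLAG-GKRP (15 nM each in the dispensed mix, with 2 uM S6P) react with 0.4 mM ATP and 5 mM glucose (final) in Hepes pH 7.6 for 60 min at room temperature. ADP is measured by ADP-Glo luminescence.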
# [9] = target: T1, Hexokinase-4 (Homo sapiens) + Glucokinase regulatory protein (Homo sapiens); experiment: qHTS assay for inhibitors of recombinant human GCK-GKRP interaction: HTRF assay (AID 743207)
# Method in brief: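 GST-GCK and FLAG-GKRP (5 nM each) were combined with 2 uM S6P in pH 7.1 Hepes/MgCl2/KCl/DTT buffer, then compound and anti-FLAG XL665/anti-GST K antibodies were added. After 60 min at room temperature, HTRF 665/615 nm emission was read.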
smiles,measurement,setting,value
CC(C)(C)CC(C)(C)c1ccc(OCCOCC[N+](C)(C)Cc2ccccc2)cc1,Potency,[1],inactive
same,Potency,[2],8.91 µM (active)
CN(C)/N=N/c1nc[nH]c1C(N)=O,Potency,[3],inactive
same,Potency,[1],inactive
same,max response,[4],-9.97%
same,max response,[2],5.22%
same,max response,[5],4.22%
same,outcome,[6],inactive
C1CCc2nnnn2CC1,outcome,[7],inactive
same,outcome,[8],inactive
same,outcome,[9],inactive
same,max response,[2],-4.71%
Nc1ccc(C(=O)O)cc1,Potency,[3],inactive
same,Potency,[1],inactive
same,max response,[4],2.28%
same,max response,[2],-1.31%
same,max response,[5],7.36%
same,outcome,[6],inactive
Cc1cc(=O)n(-c2ccccc2)n1C,Potency,[3],inactive
same,max response,[4],-4.23%
same,max response,[2],18.5%
same,max response,[5],-2.36%
same,outcome,[6],inactive
CN(C)C(=S)SC(=S)N(C)C,Potency,[3],inactive
same,max response,[4],4.33%
same,outcome,[6],inactive
Oc1c(Cl)cc(Cl)cc1Sc1cc(Cl)cc(Cl)c1O,Potency,[3],inactive
same,Potency,[1],inactive
same,max response,[2],20.1%
same,outcome,[6],inactive
C[C@H]1C[C@H]2[C@@H]3CCC4=CC(=O)C=C[C@]4(C)[C@@]3(Cl)[C@@H](O)C[C@]2(C)[C@@]1(O)C(=O)CO,Potency,[3],inactive
same,max response,[4],-20.4%
same,max response,[2],3.92%
same,max response,[5],-18.8%
same,outcome,[6],inactive
Oc1ccc(Cl)cc1Sc1cc(Cl)ccc1O,Potency,[1],inactive
same,max response,[2],6.07%
same,outcome,[6],inactive
CC(O)(P(=O)(O)O)P(=O)(O)O,Potency,[3],inactive
same,max response,[4],-6.37%
same,max response,[2],-10.1%
same,max response,[5],-5.92%
same,outcome,[6],inactive
CCCCCCc1ccc(O)cc1O,Potency,[3],inactive
same,max response,[4],-0.701% and 2.74%
same,max response,[2],3.3%
same,max response,[5],-5.8% and 9.71%
same,outcome,[6],inactive
NC(=NCCCCCCN=C(N)/N=C(\N)Nc1ccc(Cl)cc1)/N=C(\N)Nc1ccc(Cl)cc1,Potency,[3],inactive
same,Potency,[1],42.2 µM (active)
same,max response,[4],-4.14%
same,Potency,[2],7.08 µM (active)
same,max response,[5],-23.7% and -11.7% and -27.9%
CC(C)COC(=O)OCN1C(=O)CN(CCN2CC(=O)N(COC(=O)OCC(C)C)C(=O)C2)CC1=O,outcome,[7],inactive
same,outcome,[8],inactive
same,outcome,[9],inactive
same,max response,[2],5.95% and 28.2%
C[C@]12CC[C@@H]3c4ccc(O)cc4CC[C@H]3[C@@H]1CC[C@@H]2O,Potency,[3],inactive
same,max response,[4],-2.14%
same,outcome,[7],inactive
same,outcome,[8],inactive
same,outcome,[9],inactive
same,max response,[2],23.5% and 41.3%
same,max response,[5],-9.32%
same,outcome,[6],inactive
CCCn1c(=O)[nH]c(=O)c2[nH]cnc21,outcome,[7],inactive
same,outcome,[8],inactive
same,outcome,[9],inactive
same,max response,[2],20.2% and 5.21%
CCCCOc1ccc(OCCCN2CCOCC2)cc1,max response,[2],1.4%
C[C@]12CCC(=O)C=C1[C@@H]1C[C@@H]1[C@H]1[C@@H]3[C@@H]4C[C@@H]4[C@@]4(CCC(=O)O4)[C@@]3(C)CC[C@@H]12,max response,[2],5.27%
CNC(=O)CN(CCN(CCN(CC(=O)[O-])CC(=O)NC)CC(=O)[O-])CC(=O)[O-].O.[Gd+3],max response,[2],14.6% and -8.14%
CN1C(CCl)Nc2cc(Cl)c(S(N)(=O)=O)cc2S1(=O)=O (stereo not given),max response,[2],12.5%
COc1cc(/C=C/C(=O)O[C@H]2CC[C@]34C[C@]35CC[C@]3(C)[C@@H]([C@H](C)CCC=C(C)C)CC[C@@]3(C)[C@@H]5CC[C@H]4C2(C)C)ccc1O,max response,[2],-6.26% and 0.13%
O=C1CCC(c2ccc(-n3ccnc3)cc2)=NN1,outcome,[7],inactive
same,outcome,[8],inactive
same,outcome,[9],inactive
same,max response,[2],-0.884% and -6.59%
CCN1CCN(c2cc3c(cc2F)c(=O)c(C(=O)O)cn3C2CC2)CC1,max response,[2],1.09%
CC1(C)CCC(NC(=O)[C@@H](N)CCC(=O)O)CC1,outcome,[7],inactive
same,outcome,[8],inactive
same,outcome,[9],inactive
same,max response,[2],-7.5% and 17.9%
O=C(N/N=C/c1ccccc1O)c1ccncc1,max response,[2],-7.05%
CN1C2CCC1CC(OC(=O)c1c[nH]c3ccccc13)C2 (stereo not given),outcome,[7],inactive
same,outcome,[8],inactive
same,outcome,[9],inactive
same,max response,[2],9.76%
CCOC(=O)/C=C(C)/C=C/C=C(C)/C=C/c1c(C)cc(OC)c(C)c1C,max response,[2],14.1%
CC(CCc1ccccc1)NCC(O)c1ccc(O)c(C(N)=O)c1 (stereo not given),outcome,[7],inactive
same,outcome,[8],inactive
same,outcome,[9],inactive
same,max response,[2],16.8%
N[C@@H](Cc1cnc[nH]1)C(=O)O,outcome,[7],inactive
same,outcome,[8],inactive
same,outcome,[9],inactive
same,max response,[2],4.12% and 12.1%
Cc1cc(N)c2cc(NC(=O)Nc3ccc4nc(C)cc(N)c4c3)ccc2n1,max response,[2],-2.17%
C[C@H](CCC(=O)O)[C@H]1CC[C@H]2[C@@H]3C(=O)C[C@@H]4CC(=O)CC[C@]4(C)[C@H]3CC(=O)[C@]12C,max response,[2],6.84%
CC(Cc1ccccc1)(NC(=O)CN)c1ccccc1 (stereo not given),max response,[2],-4.06%
